From PubChem BioAssay
Compounds with a hit are over-represented: about 2.5% of the library has one in this group of screens.
Luciferase inh: blocks Photinus pyralis firefly luciferase activity; 72,000 compounds, 2.2% hits; AID 411; Potency, µM (doses to about 57.1 µM), inactives show at the highest dose activity change, negative = inhibition, usual class: inhibitors; purified firefly luciferase, luminescence, 8 min; further: nearly all actives have a fitted effect of over 40% in size
Target sequence (P08659 whole entry, looked up): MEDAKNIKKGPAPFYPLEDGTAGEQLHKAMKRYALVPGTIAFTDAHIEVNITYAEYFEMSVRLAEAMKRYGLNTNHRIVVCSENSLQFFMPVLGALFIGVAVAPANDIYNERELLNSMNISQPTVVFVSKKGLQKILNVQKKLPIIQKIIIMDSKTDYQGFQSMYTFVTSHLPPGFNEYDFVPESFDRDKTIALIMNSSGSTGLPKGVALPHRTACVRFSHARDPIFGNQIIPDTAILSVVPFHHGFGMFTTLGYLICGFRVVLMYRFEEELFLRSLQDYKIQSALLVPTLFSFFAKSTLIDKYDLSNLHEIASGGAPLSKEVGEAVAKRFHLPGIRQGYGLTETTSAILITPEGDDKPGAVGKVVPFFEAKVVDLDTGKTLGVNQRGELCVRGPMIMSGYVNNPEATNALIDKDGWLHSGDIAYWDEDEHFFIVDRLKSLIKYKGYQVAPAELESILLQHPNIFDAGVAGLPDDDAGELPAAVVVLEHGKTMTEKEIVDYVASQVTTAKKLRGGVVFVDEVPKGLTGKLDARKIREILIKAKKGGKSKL
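Compounds were tested as concentration series (qHTS) against purified P. pyralis luciferase with luciferin and 10 uM ATP in 50 mM imidazole pH 7.2, 50 mM KCl, 7 mM MgCl2, 0.01% Tween 20, 0.05% BSA. Luminescence was read after 8 min at ambient temperature.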
p53ts 32C tox: p53ts cell cytotoxicity, permissive temperature; Potency, µM (doses to about 46.1 µM), for inactives: top-dose activity change, negative = cytotoxicity, hits mostly cytotoxic; H1299-p53A138V at 32C, ATP luminescence viability, 24 h; 130,000 compounds, 0.93% hits; AID 924;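 further: 0% = DMSO and -100% = full killing by reference compound; nearly all actives have a fitted effect of over 55% in size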
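ATP-content luminescence (ATPlite) read-out after 24 h compound exposure at 32C in H1299-p53A138V cells (600/well). Tested up to 46 uM. Normalized to DMSO (0%) and 100 uM tamoxifen (100% killing); Hill-fit AC50.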
p53ts 39C kill: cytotoxicity in p53ts cells at nonpermissive temperature; H1299-p53A138V viability at 39C, ATP luminescence, 24 h; Potency, µM (doses to about 46.1 µM), inactives show at the top dose activity change, negative = cell killing, actives largely listed as cytotoxic; 130,000 compounds, 1.5% hits; AID 902; further: nearly all actives have a fitted effect of over 55% in size
Active calls of the source: *; ? = inconclusive; · = not tested or not shown; ! = repeats disagree; [ ] = another dose, or the depositor's remark. The call rests on the fitted dose curve; in most records, active means well fitted curve in the direction sought with a large enough effect; inconclusive means small, poorly fitted or top-dose-only effect, or another doubt; inactive means no such curve, though single readings can be large; an effect the other way counts as inactive or inconclusive. Unless noted, on the % scale 0 is the no-effect control and ±100 the full control effect; potency means the concentration at half of the fitted maximal effect.

SMILES	Luciferase inh	p53ts 32C tox	p53ts 39C kill
CCCCS(=O)(=O)/C=C\C=C/S(=O)(=O)CCCC	-13.9%	20µM*	?
COc1ccc(CNC(=O)c2nc(S(=O)(=O)Cc3ccccc3)ncc2Cl)cc1	·	20µM*	5.01µM*
COc1nc(Cl)nc(Cl)c1Cl (tested in a mixture with another compound)	-1.9%[11.4 µM]	1.2%[9.22 µM]	7.1%[9.22 µM]
c1ccc(-c2nnc3sc(-c4ccncc4)nn23)cc1	1.4%	7.5%	4.1%
CCCS(=O)(=O)c1ncc(Cl)c(C(=O)Nc2c(C(=O)Nc3ccccc3)oc3ccccc23)n1	·	?	6.31µM*
CCOC(=O)c1cccc(NC(=O)c2cc3sccc3n2C)c1	?	-25.6%	-4.4%
C=CCC1C=CC(Oc2ccc(OC)cc2)C(CO)O1 (stereo not drawn)	·	-5.6%[9.22 µM]	-2.7%[9.22 µM]
C=CC[C@@H]1C=C[C@@H](O/N=C\C[C@@H]2C=C[C@H](OC(C)=O)[C@H](COC(C)=O)O2)[C@@H](CO)O1	1.2%[11.4 µM]	-4.1%[9.22 µM]	1.6%[9.22 µM]
N#CNC(N)=Nc1ccc(Cl)cc1	2.2%[11.4 µM]	-1.4%[9.22 µM]	1.2%[9.22 µM]
CCOc1ccc(NC(=O)CSc2nnc(-c3ccncc3)n2-c2ccccc2)cc1	·	5.2%	32.3%
CC1CCCCN1c1nc(-c2ccncc2)nc2ccccc12 (stereo not drawn)	0.8%	10.5%	15.1%
Cc1cc(N2CCCCC2)n2ncc(-c3ccccc3)c2n1	3.98µM*	12.6µM*	?
O=C(COc1cccc2cccnc12)Nc1nccs1	15.8µM*	?	?
COc1cccc2[nH]c(-c3ccccn3)nc12	3.16µM*	?	?
O=C(Cn1c(=O)n(-c2ccc(Cl)cc2)c(=O)c2c3c(sc21)CCC3)c1ccc(F)cc1	·	-5.8%	-20.0%
Cc1ccccc1N=C1Nc2ccccc2CS1	25.1µM*	?	?
CCCCC(=O)Nc1cccc(NC(=O)c2ccc3c(c2)OCO3)c1	?	-10.2%	-7.1%
O=C1C=C[C@@H](O)[C@H]2[C@@H]3C(=O)N(C[C@@H]4CCCO4)C(=O)[C@@H]3CC[C@H]12	1.1%[11.4 µM]	-7.8%[9.22 µM]	10.0%[9.22 µM]
COC(=O)c1ccccc1NC(=O)Cn1c(=O)n(-c2cccc(OC)c2)c(=O)c2c(C)c(C(=O)N(C)C)sc21	·	3.2%	-8.7%
O=C(COC(=O)c1cnccn1)c1ccc(Br)cc1	-22.4%	-4.7%	-6.3%
Cc1ccc2scc(N3CCCCC3C)c(=O)c2c1 (stereo not drawn)	·	10µM*	6.31µM*
Cn1c(CNc2ccccc2)nc2ccccc21	·	-27.6%	-29.9%
Cc1cccc(NC(=O)c2cnc3ccccn3c2=O)c1	-0.1%	0.8%	12.9%
CCOC(=O)c1sc(NC(=O)c2cccs2)cc1C	2µM*	?	?
Cn1c(=O)n(C/C=C/c2ccccc2)c(=O)c2c1nc1n2CCN1c1ccc(F)cc1	·	0.3%	-0.1%
SMILES	Luciferase inh	p53ts 32C tox	p53ts 39C kill
O=c1n(CC2CO2)c(=O)n(CC2CO2)c(=O)n1CC1CO1 (stereo not drawn)	·	-6.2%[1.84 µM]	15.8µM*
COc1ccc(C(CC(=O)NC(C)(C)C)n2cccc2)cc1 (stereo not drawn)	0.8%	-1.9%	7.1%
COC(=O)[C@H](CCSC)NC(=O)C/C=C\[C@@H](C)CO	1.0%[11.4 µM]	-7.5%[9.22 µM]	11.6%[9.22 µM]
CCCCCS(=O)(=O)c1oc(-c2cccs2)nc1S(=O)(=O)c1ccc(C)cc1	·	?	3.16µM*
CCCCN(CCCNC(=O)c1cc(Nc2ccc(OC)c(OC)c2)nc2ccccc12)Cc1ccccc1	·	-3.4%	12.6µM*
O=C(Nc1ccc(N2CCOCC2)c(Cl)c1)c1ccco1	12.6µM*	12.6µM*	15.8µM*
c1ccc(Cc2nc(-c3ccccn3)no2)cc1	-18.0%	-23.5%	-13.9%
Cc1cc(N2CCC(C)CC2)n2ncc(-c3ccccc3)c2n1	15.8µM*	?	?
CCC(C)S(=O)(=O)c1oc(-c2ccc(F)cc2)nc1S(=O)(=O)c1ccc(F)cc1 (stereo not drawn)	·	3.98µM*	3.16µM*
CN(C)C=C1C(=O)c2ccccc2C1=O	-11.3%[25.5 µM]	·	·
Nc1ccn([C@H]2O[C@@H](COP(=O)(O)O)[C@@H](O)[C@H]2O)c(=O)n1	3.4%[11.4 µM]	-6.0%[9.22 µM]	-12.3%[9.22 µM]
C=CCn1c(=O)n(CC=C)c(=O)n(CC=C)c1=O	·	-0.8%[1.84 µM]	1.1%
COc1cc(C)cc2oc(=O)c(CC(=O)NCc3cccc(Cl)c3)c(C)c12	·	0.1%	-18.3%
N#Cc1c(/N=C/c2ccc(Br)s2)sc2c1CCC2	·	-0.9%	11.6%
Cc1ccc(N(Cc2ccccc2)Cc2ccccc2)cc1	2.1%[11.4 µM]	-3.7%[9.22 µM]	-2.4%[9.22 µM]
O=C(CSc1nnc2ccccn12)c1ccc2c(c1)OCCO2	15.8µM*	?	-10.6%
COc1ccc(-c2nc(-c3ccc(Br)cc3)no2)c(OC)c1	2.51µM*	?	-20.2%
CCOc1ccc2nc(C)cc(Nc3ccccc3OCC)c2c1	·	-29.7%	7.94µM*
Cc1ccc(Nc2c3c(nc4ccccc24)CCC3)cc1F	·	-10.3%	-25.4%
CCNc1nc(-c2ccc(Cl)cc2)cs1	12.6µM*	-11.2%	-28.4%
CNc1ncnc2c1ncn2[C@H]1C[C@@H](OP(=O)(O)O)[C@H](COP(=O)(O)O)O1	2.2%	30.7%	27.0%
O=C(Nc1ccc(N2CCN(C(=O)c3ccccc3)CC2)c(Cl)c1)c1ccco1	1.1%	-3.1%	?
Cc1cccc(CNc2ncncc2-c2ccccc2CN(C)C)c1	2.2%[2.29 µM]	-0.6%	-2.7%
CCC(=O)Nc1ccc(NC(=O)c2ccco2)c(OC)c1	-15.6%	-11.8%	-5.3%
O=C(Cn1ncc2c3ccccc3n(Cc3ccc(F)cc3)c2c1=O)NC1CCCCCC1	·	5.6%	7.3%
SMILES	Luciferase inh	p53ts 32C tox	p53ts 39C kill
Cc1ccc2nc(N(Cc3cccnc3)C(=O)c3cccs3)sc2c1	·	-4.0%	-27.5%
C[C@@]12C(=O)OC(=O)[C@@]1(C)[C@H]1CC[C@@H]2O1	-1.9%[11.4 µM]	148.8%	83.0%
CCOc1ccc(NC(=O)Cn2c(=O)n(Cc3ccc(C(=O)NCc4ccc5c(c4)OCO5)cc3)c(=O)c3ccccc32)cc1	·	1.7%	5.6%
CCOc1ccc(N/C=C/C(=O)c2ccccc2)c([N+](=O)[O-])c1	·	·	5.62µM*
O=C(COC(=O)c1cccs1)c1ccc2c(c1)OCCO2	0.316µM*	?	-26.8%
COc1ccc(CCN2C(=O)c3oc4ccc(F)cc4c(=O)c3C2c2ccc(C(C)(C)C)cc2)cc1 (stereo not drawn)	·	-5.7%	-0.2%
CCOc1ccc(NC(=O)Cn2c(=O)n(-c3ccccc3)c(=O)c3ccc(C(=O)NCc4ccc5c(c4)OCO5)cc32)cc1	·	?	12.6µM*
CCC(=O)Nc1ccc(NC(=O)c2ccco2)cc1	?	12.6µM*	10µM*
CON(C)C(=O)c1nnc2c3ccccc3n(S(=O)(=O)c3ccc(C)cc3)c2n1	0.3%[11.4 µM]	5.4%[9.22 µM]	12.3%[9.22 µM]
CCOC(=O)c1sc(NC(=S)NC(=O)C23CC4CC(CC(C4)C2)C3)cc1C	·	8.6%	-6.7%
C[C@@](N)(Cc1ccc(O)c(O)c1)C(=O)O	-3.8%[25.5 µM]	2.9%	-6.0%
CNCC[C@H](Oc1ccccc1C)c1ccccc1	-0.8%	-18.0%	12.6µM*
COc1ccccc1OCCCCCNCCO	0.3%	6.4%	3.4%
COc1ccc(-c2nnc(NC(=O)c3ccc(S(=O)(=O)N4COCC4(C)C)cc3)o2)cc1	-1.7%	8.2%	?
CCc1nnc2c(N3CCN(c4cc(Cl)ccc4C)CC3)nc3ccccc3n12	·	7.6%	-5.8%
